Measurements from PubChem BioAssay AID1835 (Johns Hopkins Ion Channel Center, 2009).
Out of some 2,400 compounds screened, about 750 (31%) were called active. This is one part of the list. Unmarked numbers belong to inactive results.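 The calls were made as follows: active = median signal gain over dofetilide-blocked control wells reaching their mean plus 3 SD, so readout 1 at least 0; inactive = the rest.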

target: Voltage-gated inwardly rectifying potassium channel KCNH2 (Homo sapiens) (UniProt Q12809); experiment: modulators restoring hERG flux under dofetilide – cell-based, thallium flux, duplicate retest, dofetilide IC70, confirmation (AID 1835); conditions: hERG cell line, FluxOR thallium flux, dofetilide-blocked; at 10 µM; active compounds read high
Sequence (Q12809 whole entry, looked up): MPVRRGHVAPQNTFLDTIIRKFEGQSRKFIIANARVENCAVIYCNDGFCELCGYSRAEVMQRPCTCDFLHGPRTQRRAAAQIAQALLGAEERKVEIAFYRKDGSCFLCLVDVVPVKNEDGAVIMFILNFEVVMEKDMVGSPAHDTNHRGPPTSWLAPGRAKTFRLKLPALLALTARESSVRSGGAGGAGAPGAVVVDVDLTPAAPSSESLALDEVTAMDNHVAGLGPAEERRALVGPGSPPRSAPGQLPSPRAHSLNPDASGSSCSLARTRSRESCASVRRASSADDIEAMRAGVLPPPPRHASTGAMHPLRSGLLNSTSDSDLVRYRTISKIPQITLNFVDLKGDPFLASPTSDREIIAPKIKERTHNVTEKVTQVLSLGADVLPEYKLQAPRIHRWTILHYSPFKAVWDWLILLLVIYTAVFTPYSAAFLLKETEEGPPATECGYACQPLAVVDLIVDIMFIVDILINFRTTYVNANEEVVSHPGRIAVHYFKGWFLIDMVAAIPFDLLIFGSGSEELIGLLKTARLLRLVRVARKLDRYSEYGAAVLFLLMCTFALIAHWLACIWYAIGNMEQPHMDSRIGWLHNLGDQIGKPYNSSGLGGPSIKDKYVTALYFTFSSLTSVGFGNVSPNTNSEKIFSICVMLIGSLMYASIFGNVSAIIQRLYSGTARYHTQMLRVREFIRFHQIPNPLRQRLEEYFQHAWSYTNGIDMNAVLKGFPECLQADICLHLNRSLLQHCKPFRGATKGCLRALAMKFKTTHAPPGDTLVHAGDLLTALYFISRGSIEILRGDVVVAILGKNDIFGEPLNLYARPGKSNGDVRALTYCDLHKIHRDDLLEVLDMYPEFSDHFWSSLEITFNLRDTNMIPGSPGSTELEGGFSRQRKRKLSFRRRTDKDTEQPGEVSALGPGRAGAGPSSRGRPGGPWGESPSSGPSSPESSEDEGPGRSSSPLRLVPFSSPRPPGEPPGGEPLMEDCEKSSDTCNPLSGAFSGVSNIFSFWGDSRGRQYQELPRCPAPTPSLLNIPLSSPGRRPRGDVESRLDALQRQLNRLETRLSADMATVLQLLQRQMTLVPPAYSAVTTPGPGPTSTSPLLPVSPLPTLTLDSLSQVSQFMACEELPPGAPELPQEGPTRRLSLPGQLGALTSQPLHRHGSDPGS

Compound | activity increase over dofetilide control, less the hit threshold
Cc1ccc(NC(=O)C(=O)NNC(=O)c2cccs2)cc1 | 74% (active)
COc1cccc(CN=c2c([N+](=O)[O-])nn(-c3ccccc3C)n2O)c1 | -15%
Cc1cc(N2C(=O)C(O)=C(C(=O)c3cccs3)C2c2ccccc2)no1 (stereo not drawn) | -11%
O=C(COc1ccccc1)Nc1nnc(-c2ccc(Cl)s2)o1 | -9%
O=c1c(O)c(-c2cccs2)oc2ccccc12 | 62% (active)
C[n+]1ccccc1COc1ccc(C(C)(C)C)cc1 | -15%
CC1CCc2sc(-c3n[nH]c(=S)o3)cc2C1 (stereo not drawn) | 9% (active)
Cc1ccc(NC(=O)c2ccc(NC3=NC4CS(=O)(=O)CC4S3)cc2)cc1 (stereo not drawn) | -14%
COC(=O)C1=C(C)NC2=C(C(=O)CCC2)C1c1ccc(-c2ccsc2C(=O)OC)o1 (stereo not drawn) | 26% (active)
COc1cc2c(cc1OC)CN(C(=O)c1sccc1C)CC2 | -13%
O=C(O)CSCc1c(F)cccc1Cl | -7%
CN(Cc1ccsc1)C(=O)CCc1nnc(Cc2c[nH]c3ccccc23)o1 | -8%
Cc1ccc(OCC(=O)NC(=S)Nc2ccc(Br)cn2)cc1 | 13% (active)
COc1ccc(COC(=O)C2CCN(S(=O)(=O)c3cccs3)CC2)cc1 | -27%
Cc1ccc(Oc2ccc(OCC(=O)NC(CC(C)C)C(=O)O)cc2)cc1 (stereo not drawn) | -20%
COC(=O)Nc1c(-c2ccccc2)nc2ccccn12 | -4%
Cc1ccccc1Cc1c(C)nc2c(C(=O)NCc3ccc4c(c3)OCO4)cnn2c1C | -11%
O=C(CCCOc1ccc(Cl)cc1Cl)Nc1ccccc1C(=O)O | 3% (active)
NS(=O)(=O)c1ccc(NC(=O)c2ccc(S(=O)(=O)N3CCc4ccccc43)cc2)cc1 | -1%
Cc1cc(C(F)(F)F)c2sc(N)nc2n1 | -11%
N#CC(=C1SC=CS1)c1nc(-c2ccccc2)cs1 | -7%
O=C(Nc1nc(=S)ss1)c1ccc(Cl)cc1Cl | 70% (active)
CCCCNC(=S)NC(=O)c1ccc([N+](=O)[O-])cc1 | -4%
Cc1ccc(C(C#N)c2ccc3c(C(F)(F)F)cc(C(F)(F)F)nc3n2)cc1 (stereo not drawn) | 8% (active)
O=[N+]([O-])c1ccc(Cl)c(/C=N/Nc2nc(N3CCOCC3)nc(N3CCOCC3)n2)c1 | -18%
COCCCNC(=O)CCc1nnc(Cc2ccc(-c3ccccc3)cc2)o1 | -16%

Compound | activity increase over dofetilide control, less the hit threshold
CC(C)NC(=S)NNc1nc2ccccc2s1 | -9%
S=c1nc(-c2ccccc2)[nH]n1-c1ccccc1 | 54% (active)
Nn1c(SCC(=O)Nc2ccccc2F)nnc1C1CCCCC1 | -10%
O=C(NC(=S)Nc1ccccc1N1CCCCC1)c1cccs1 | 11% (active)
CC(C)[C@H](NC(=O)c1ccco1)C(=O)OCC(=O)Nc1cccc(F)c1 | -12%
S=c1[nH]c(-c2ccc(Cl)cc2)cs1 | 136% (active)
COc1cc2c(cc1OC)CN(C(=O)c1ccc3nc[nH]c3c1)CC2 | -2%
Cc1ccc(-c2n[nH]c(=S)nc2-c2ccc(C)cc2)cc1 | 13% (active)
COc1cccc(C(=O)NNC(=O)C(=O)Nc2ccc(C)cc2)c1 | 56% (active)
C/C(=N\Nc1nc2ccccc2s1)c1ccc(Br)s1 | -11%
Cc1cccc(N2CCN(C(=O)CNC(=O)c3cccc([N+](=O)[O-])c3)CC2)c1C | 13% (active)
COc1ccc(S(=O)(=O)Nc2ccc(Cl)cn2)c(C)c1C | -9%
S=c1[nH]c2ccccc2c2ccccc12 | -3%
Cc1ccsc1/C=C1/SC(=O)N(CC(=O)N2CCCC2)C1=O | -4%
Cc1c(C(=O)N/N=C/c2ccccn2)nnn1-c1nonc1N | -14%
CC(C)(C)Cc1nnc(NC(=O)c2ccco2)s1 | -13%
c1ccc2oc(-c3nn4c(Cn5cnc6ccccc65)nnc4s3)cc2c1 | -12%
CCN(CC)C(=S)NC(=O)c1ccc(OC)c(Br)c1 | 11% (active)
Cc1[nH]c(=S)sc1Cc1ccc(Cl)c(Cl)c1 | -12%
CSc1nc2c(c(=O)[nH]1)C(c1ccc(Cl)cc1)CC(=O)N2 (stereo not drawn) | 113% (active)
CCOC(=O)C1=C(Cn2cnc3ccccc32)NC(=O)NC1c1cc(C)ccc1C (stereo not drawn) | -10%
CCC(C)(C)C1CCc2c(sc(NC(=O)c3ccccc3C(=O)O)c2C#N)C1 (stereo not drawn) | 18% (active)
COc1ccc(NC(=O)C(=O)NNC(=O)C(C)Oc2ccc(Cl)cc2Cl)cc1 (stereo not drawn) | 59% (active)
O=C(NC(=S)Nc1nc(-c2ccccc2)cs1)c1cncc(Br)c1 | 1% (active)
CCOC(=O)CSc1nnc(NC(=O)c2ccc3c(c2)OCO3)s1 | -22%
Cc1ccc(NC(=O)CSc2nnc(C3CC3)n2CC2CCCO2)c(C)c1 (stereo not drawn) | -14%

Compound | activity increase over dofetilide control, less the hit threshold
COc1cc(Br)cc(/C=N/NC(=O)Cc2ccccc2)c1O | -9%
CCCCC(=O)Nc1cccc(C(=O)Nc2ccccc2C(=O)O)c1 | -3%
CC(=O)c1c(NC(=O)c2ccccc2)[nH]c(-c2ccccc2)nc1=S | 24% (active)
COC(=O)c1sccc1NC(=S)N1CCN(C)CC1 | -19%
CC1=NN(C(=O)c2cc(C)nn2C)C(O)(C(F)(F)F)C1 (stereo not drawn) | -14%
CCOc1nc(-c2ccccc2)ccc1-c1noc(COC)n1 | -7%
O=C(COC(=O)C1CCC(=O)N1)Nc1ccc(Oc2ccccc2)cc1 (stereo not drawn) | -9%
Cc1ccc(C(=O)n2c(-c3ccccc3)cnc2SCC(=O)Nc2ccc(C)cc2C)cc1 | -8%
Cc1nnc(N2C(=O)C(=O)/C(=C(\O)c3ccc4c(c3)CC(C)O4)C2c2ccccc2)s1 (stereo not drawn) | -7%
O=C(NC(=S)Nc1cccc(Cl)c1N1CCCCC1)c1cccs1 | -10%
CC(C)n1c(=S)[nH]c2scc(-c3cccs3)c2c1=O | 79% (active)
CC1CCN(C(=S)NC(=O)c2ccc(C(C)(C)C)cc2)CC1 | 22% (active)
Cn1c(CNC(=O)CNC(=O)c2ccc(F)cc2)cc(=O)n(C)c1=O | -15%
COc1cccc(OC)c1C(=O)NC(=S)N1CCN(c2ccc(C(F)(F)F)cc2[N+](=O)[O-])CC1 | 6% (active)
O=C(N/N=C/c1cc([N+](=O)[O-])ccc1O)c1ccc(COc2ccc3c(c2)CCC3)o1 | -10%
Cc1ccc(NC(=S)c2nc3ccccc3s2)cc1 | 5% (active)
CN1C(=O)CSc2ccc(NC(=O)N3CCc4ccccc43)cc21 | -10%
CCc1cc2c(=O)n(CCC(C)C)c(=S)[nH]c2s1 | 71% (active)
COc1ccc(OC)c(NC(=O)C(=S)NC2CCCCC2)c1 | -2%
Cc1cc2nccc(-c3ccc(Cl)cc3Cl)n2n1 | -3%
CCC(=O)Nc1ccc(C(=O)NNC(=O)c2cc([N+](=O)[O-])cc([N+](=O)[O-])c2)cc1 | -13%
COc1ccc(N2CC(C(=O)OCC(=O)Nc3ccccc3C)CC2=O)cc1 (stereo not drawn) | -5%
COC(=O)C1=NN(C(=O)c2ccc(Cl)cc2)C(O)(c2ccccc2)C1 (stereo not drawn) | 74% (active)
S=c1[nH]cnc2scc(-c3ccccc3)c12 | 51% (active)
CCOC(=O)c1c(CC(C)C)csc1NC(=O)c1ccccc1C(=O)O | -13%
Cc1ccc(CNC(=O)CN2C(C)CCCC2C)cc1 (stereo not drawn) | -7%

Compound | activity increase over dofetilide control, less the hit threshold
Cc1ccc2c(c1)c1nnc(SCC(=O)Nc3ccc(N(C)C)cc3)nc1n2CC(=O)O | -9%
Cc1c(C#N)c(O)[nH]c(=O)c1N=Nc1ccc(Br)cc1C(=O)O | 46% (active)
COc1cccc(C=NCCCN=Cc2cccc(OC)c2O)c1O | 9% (active)
CCOc1ccc(N=Nc2ccc(O)c3ncccc23)cc1 | 0%
Cc1ccccc1NC(=O)C(=O)NNC(=O)COc1ccc2ccccc2c1 | 48% (active)
CC/C(=N\NC(=O)c1nnn(-c2nonc2N)c1-c1cccs1)c1ccccc1 | -4%
COCCn1c(=S)[nH]c2sc3c(c2c1=O)CCCC3 | 28% (active)
CCCn1c(=S)[nH]c2ccc(C(F)(F)F)cc21 | -3%
CCOc1ccc(NC(=O)CN(C)C(=O)c2c(-c3c(F)cccc3Cl)noc2C)cc1OCC | -7%
CCN1C(=O)/C(=C/N2CCc3ccccc32)SC1=S | -9%
CCc1cc(=O)[nH]c(SCc2ccc(C)cc2)n1 | -11%
O=C1OC(/C=C/c2ccc(Cl)cc2Cl)=NC/1=C\c1cccs1 | -7%
Cc1ccc(CC23CN4CCN(CC(C4)C2O)C3)c(C)c1 (stereo not drawn) | -14%
COCCOC(=O)C1=C(C)Nc2ncnn2C1c1ccc(F)cc1 (stereo not drawn) | -26%
CCOC(=O)c1c(C)cccc1OCC(N)=O | -16%
Nc1nonc1-n1nnc(C(=O)N/N=C/c2cccc(Cl)c2Cl)c1CN1CCCC1 | 5% (active)
Cc1noc(C)c1-c1nnc(-c2ccc(C(F)(F)F)cc2)o1 | -11%
O=C(CC1NC(=O)NC1=O)Nc1ccccc1 (stereo not drawn) | -19%
CCn1nnnc1SCC(=O)N1c2ccccc2Sc2ccccc21 | -17%
COC(=O)c1c(N2C(=O)CC(Sc3ncccc3C(=O)O)C2=O)sc(C)c1C (stereo not drawn) | -14%
COC(=O)C1=NN(C(=O)c2ccc(C)cc2)C(O)(c2ccc(Cl)cc2)C1 (stereo not drawn) | 92% (active)
C=C(C)CSc1nc(N)cc(=O)[nH]1 | -4%
C=CCSC1=C(C#N)C(c2ccccc2)CC(=O)N1 (stereo not drawn) | -15%
CC(C)(C)OC(=O)C(Cl)(C(=O)OC(C)(C)C)c1ccc2nnnn2n1 | -27%
Cc1cc2c(cc(C(=O)OC(C(=O)NCc3ccco3)C(C)C)n2C)o1 (stereo not drawn) | 2% (active)
